The nature of experiment [1]: NCI Yeast Anticancer Drug Screen. Data for the rad50 strain (AID 155).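 Further: 0% = growth of vehicle-only cultures of the same strain.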 To be noted: S. cerevisiae rad50 strain growth inhibition; at 50.0 µM; stronger effect = higher value. Put shortly:
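Yeast carrying a defined DNA repair defect were exposed to test compounds, and growth was compared with vehicle-treated controls to give percent inhibition.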

Experiment [2] can be described thus: NCI Yeast Anticancer Drug Screen. Data for the mec2-1 strain (AID 157). Conditions: S. cerevisiae mec2-1 strain, at 50.0 µM, stronger effect = higher value. Summed up:
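Readout is yeast growth inhibition, normalised to vehicle-treated controls, in the mec2-1 strain exposed to compound.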

Experiment [3] in a line: NCI Yeast Anticancer Drug Screen. Data for the sgs1 mgt1 strain (AID 161).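 Further: 0% = growth of cultures given vehicle only.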 Conditions: S. cerevisiae sgs1 mgt1 strain, at 50.0 µM, stronger effect = higher value. Summed up: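 This yeast growth screen uses a strain with defined DNA-repair lesions; compound-treated growth is compared with vehicle-treated growth.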
Experiment [4] is described as follows: NCI Yeast Anticancer Drug Screen. Data for the cln2 rad14 strain (AID 165).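 Further: 0% = growth equal to vehicle treated cultures.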 To be noted: S. cerevisiae cln2 rad14 strain, at 50.0 µM, stronger effect = higher value. Summed up: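 Relative to vehicle controls, growth inhibition of compound-treated cln2 rad14 yeast was recorded.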
Experiment [5] is described as follows: NCI Yeast Anticancer Drug Screen. Data for the bub3 strain (AID 167). Conditions: S. cerevisiae bub3 mutant strain, at 50.0 µM, stronger effect = higher value. Put shortly: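 Compounds were applied to a genetically altered yeast strain carrying a cell-cycle control defect. Growth inhibition was scored against vehicle-treated controls.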
A short description of experiment [6]: NCI Yeast Anticancer Drug Screen. Data for the mlh1 rad18 strain (AID 175). Conditions: S. cerevisiae mlh1 rad18 strain growth inhibition; at 50.0 µM; stronger effect = higher value. Summed up: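 Test agents were incubated with a yeast strain of defined genotype (DNA damage repair defect). Inhibition of growth was derived by comparison with vehicle-exposed cultures.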

About 79,000 compounds went through this panel and 15% of them were active in at least one assay; those are over-represented in the sample as a whole. A number with no mark means an inactive call. Activity calls are given as the source filed them. No stated cut-off is given here; in the data, active means growth inhibition above about 70%; inactive means the rest.

Consider `CCOC(OCC)c1ccc2c(c1)OCO2`, for which the growth inhibition in experiment [1] was 5.65%; in experiment [2], -5.75%; in experiment [3], 13.2%; in experiment [4] it was 4.7%; in experiment [5] it was -0.05%.
The corresponding values for `CCOP(=S)(OCC)OP(=S)(OCC)OCC` are -44.5%, -50.4%, -40.6%, -13.9% and -28.1%.
For `CO[C@@]12[C@@H]3N[C@@H]3CN1C1=C(C(=O)C(NCCC#N)=C(C)C1=O)[C@@H]2COC(N)=O`, the growth inhibition in experiment [1] was -15.8%; in experiment [2], 13.2%; in experiment [3] it was -13.1%; in experiment [4], 10.6%; in experiment [5], -5.3%.
`O=C1c2ccccc2C(=O)c2ccccc21`: the growth inhibition in experiment [1] was 37%; in experiment [2], 5.25%; in experiment [3], 1.95%; in experiment [4], -29.4%; in experiment [5], 25.5%.
For `O.O=[N+]([O-])O.[NH2-].[NH2-].[Pt+2]`, in that order: 22.9%, 20.4%, 8.6%, 15.2% and 4.55%.
As for `CCOC(=O)c1c(SC)nc(-c2ccc(Cl)cc2)sc1=N`, the growth inhibition is 18.4% in experiment [1]; 19.6% in experiment [2]; 24.8% in experiment [3]; 25.9% in experiment [4]; 28.1% in experiment [5].
On to `NC1=NC(N)=N1`, for which the growth inhibition in experiment [1] is 1.95%; in experiment [2], 16.6%; in experiment [3] it was -6.2%; in experiment [4] it was -1.25%; in experiment [5], 14.2%.
For `CCOC(=O)NP(=O)(Nc1ccc(C)cc1)Nc1ccc(C)cc1`, in that order: 6.2%, -12%, -0.3%, 6.75% and -9.55%.
For `C1=CC2C=CC(C=C1)[PH+]2c1ccccc1.C1=CC2C=CC(C=C1)[PH+]2c1ccccc1.[C-]#[O+].[C-]#[O+].[C-]#[O+].[Fe]` (centres undefined), in that order: -20.1%, 4.4%, -6.6%, 26.1% and 10.6%.
Regarding `O=C(Cc1ccc(N(CCCl)CCCl)cc1)NC1CCCC1`, the growth inhibition is -0.05% in experiment [1]; -16.6% in experiment [2]; -13.9% in experiment [3]; -22.9% in experiment [4]; -2.3% in experiment [5].
The corresponding values for `CS(=O)(=O)NC(=NCCOS(C)(=O)=O)N[N+](=O)[O-]` are 9%, -8.5%, 19.4%, -6.85% and 1.9%.
For `Cc1ccc(C(=O)CN)cc1`, the growth inhibition in experiment [1] is 10.4%; in experiment [2] it was 0.05%; in experiment [3] it was -1.35%; in experiment [4], 4%; in experiment [5], 3.45%.
For `COc1cc2c(cc1OC)C(c1ccc(O)c(O)c1)CNC2` (centres undefined), in that order: -27.8%, -7.9%, -31.1%, -10.1% and -21.1%.
For `Oc1ccc(CC2NCCc3cc(O)c(O)cc32)cc1O` (centres undefined), in that order: 17.5%, -4.15%, 26.3%, 24.3% and 26.4%.
As for `C=C1C(=O)OC2CCN3CC=C(COC(=O)C(C)(O)C4(CO4)C1C)C23` (centres undefined), the growth inhibition is 11.1% in experiment [1]; 0.95% in experiment [2]; -20.9% in experiment [3]; -12.8% in experiment [4]; -35.5% in experiment [5].
For `[Se]=[Mo]=[Se]`, in that order: -10.2%, -8.3%, -29.9%, -18% and -7.05%.
For the compound `Cc1ccc(N[N+](=O)[O-])nc1`, the growth inhibition in experiment [1] is -7.25%; in experiment [2], 8.55%; in experiment [3], -1.15%; in experiment [4], -10.2%; in experiment [5], -3.15%.
For `CC(C)c1ccc(CCN)cc1`, in that order: 6.25%, 3.5%, -19.8%, -0.2% and 5.65%.
On to `O=C(c1ccccc1)C1NC1c1ccccc1` (centres undefined), for which the growth inhibition in experiment [1] is 13.8%; in experiment [2], 39.4%; in experiment [3] it was 1.65%; in experiment [4], -16.6%; in experiment [5] it was 19.8%.
`CN=c1ssc(/N=C(\SC)N(C)C)[n+]1C`: the growth inhibition in experiment [1] is -17.7%; in experiment [2], -10.1%; in experiment [3] it was -13.8%; in experiment [4] it was -65.7%; in experiment [5], -19.4%.
For `COc1ccc(CCN)cc1OC`, in that order: 37.5%, 9.9%, 23%, -82% and -5.05%.
As for `O=[As]c1ccc(C(=O)Cl)cc1` (centres undefined), the growth inhibition in experiment [1] is -2.3%; in experiment [2] it was -16.4%; in experiment [3], -20.1%; in experiment [4], 2.15%; in experiment [5] it was -25.3%.
The corresponding values for `CCC(O)C[As](=O)(O)c1ccccc1OC` (centres undefined) are 5.75%, 20.2%, 2%, -1.6% and 18.1%.
As for `O=P(Oc1ccccc1)(Oc1ccccc1)C(O)c1ccccc1` (centres undefined), the growth inhibition in experiment [1] was 11.2%; in experiment [2], 3.55%; in experiment [3], 16.8%; in experiment [4], 0.65%; in experiment [5], -8.4%.
For `N=C(N)N.[O]=[Cr](=[O])([OH])[OH]`, in that order: 29.4%, -39.9%, 37.5%, 10.6% and 26.8%.
Consider `Nn1cnnc1`, for which the growth inhibition was -12.9% in experiment [1]; -7.95% in experiment [2]; -9.7% in experiment [3]; -9.35% in experiment [4]; -3.05% in experiment [5]; -16.2% in experiment [6].
For `CC(CO)([N+](=O)[O-])[N+](=O)[O-]`, the growth inhibition in experiment [1] is 7.45%; in experiment [2] it was 4.75%; in experiment [3], -0.05%; in experiment [4], -0.1%; in experiment [5], 4.8%.
Regarding `CN1CCc2cc3c(cc2[C@H]1[C@@H]1OC(=O)c2c1ccc1c2OCO1)OCO3`, the growth inhibition in experiment [1] was -11.4%; in experiment [2], -38.5%; in experiment [3], -26%; in experiment [4], -0.25%; in experiment [5], -29.1%.
As for `c1ccc(N2CCN(c3ccccc3)CC2)cc1`, the growth inhibition in experiment [1] is -31.7%; in experiment [2] it was -8.35%; in experiment [3] it was -1.15%; in experiment [4], -57.5%; in experiment [5], 37.8%.
The corresponding values for `O=C(O)C1C2Cc3ccccc3C1c1ccccc12` (centres undefined) are -1.6%, -7.55%, 0.95%, 0.6% and -13.7%.
For `[N-]=[N+]=CC(=O)c1ccc(Cl)cc1`, in that order: 34.5%, 28.4%, 14%, -16.5% and 50.1%.
On to `O=[N+]([O-])C1(Cl)CCC(Cl)([N+](=O)[O-])CC1` (centres undefined), for which the growth inhibition in experiment [1] is 5.85%; in experiment [2] it was -6.2%; in experiment [3], -2.1%; in experiment [4], -23.4%; in experiment [5], -14.6%.
`CCOP12(OCC)NC(=O)OC1(C(F)(F)F)c1ccccc1O2` (centres undefined): the growth inhibition is -19.4% in experiment [1]; 3.9% in experiment [2]; -38% in experiment [3]; -7% in experiment [4]; -26.4% in experiment [5].
For `N/C(=N\NC(=O)c1ccc([N+](=O)[O-])cc1)N[N+](=O)[O-]`, in that order: -11.1%, -12.2%, -3.65%, 28.8% and 11.2%.
For the compound `O=C1NC(=O)C(O)(Cc2ccccn2)C(=O)N1`, the growth inhibition in experiment [1] was 9.9%; in experiment [2] it was 6.45%; in experiment [3], 13.5%; in experiment [4] it was 13.2%; in experiment [5] it was -21.1%.
The corresponding values for `c1cc2c(cc1[C@@H]1OC[C@@H]3[C@H]1CO[C@H]3c1ccc3c(c1)OCO3)OCO2` are 14.1%, 12.8%, 47.2%, 12.2% and 65.5%.
In the case of `Clc1ccc(N=c2ccc3ccccc3[oH+]2)cc1.Clc1ccc(N=c2ccc3ccccc3[oH+]2)cc1.[Co]`, the growth inhibition in experiment [1] was -5.05%; in experiment [2], -25.4%; in experiment [3] it was 14.8%; in experiment [4], -59.2%; in experiment [5], -12.8%.
The corresponding values for `C/C=C\C(C)=C/C(C)C(=O)CC(O)CC1CC(=O)NC(=O)C1` (centres undefined) are 11.6%, -20.4%, -6.9%, 11.8% and 7.85%.
Take `CC(Oc1ccc([N+](=O)[O-])cc1Cl)C(=O)Nc1ccc(S(=O)(=O)F)cc1` (centres undefined): the growth inhibition is -12.8% in experiment [1]; -14.4% in experiment [2]; -9.4% in experiment [3]; 4% in experiment [4]; 0.2% in experiment [5].
Turning to `C[CH2][Sn](/[CH]=C\CO)([CH2]C)[CH2]C`, the growth inhibition in experiment [1] is 63%; in experiment [2] it was 77.8% (active); in experiment [3], 85.2% (active); in experiment [4], 43.8%; in experiment [5], 93.6% (active); in experiment [6], 94.6% (active).
As for `CC(=N\O)/C(C)=N/O.CC(=N\O)/C(C)=N/O.CC(=N\O)/C(C)=N/O.CC(=N\O)/C(C)=N/O.[Cu].[Cu]`, the growth inhibition in experiment [1] is -7.15%; in experiment [2] it was 12.9%; in experiment [3], -22.1%; in experiment [4], -8.2%; in experiment [5], -13.9%; in experiment [6], -4.2%.
As to `CC(=O)Nc1cc([As](=O)(O)O)ccc1O`, the growth inhibition in experiment [1] was 31.6%; in experiment [2], 14.3%; in experiment [3] it was 31.8%; in experiment [4] it was -28.2%; in experiment [5], 9.85%; in experiment [6] it was 33.8%.

These data come from PubChem BioAssay (NCI).
